Screening results as filed in PubChem.
This is a sample that favours compounds with a hit; in the whole collection about 13% have one here.
HCV inh = inhibitors of hepatitis C virus infection. Huh7.5.1 HCVcc-Cre infection, luciferase reporter, 44 h. Potency, µM (titrated, usually from 41.8 µM), most hits filed as inhibitors. 3.4% of 340,000 active. AID 651820; active = well fitted inhibition curve with a large enough effect; inconclusive = small, poorly fitted or top-dose-only effect, or another doubt; inactive = no such curve, though single readings can be large or run the other way
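Seed cells (1,000/well) for 4 h; treat with compound and infect with HCVcc-Cre, moi about 0.5. Incubate 44 h, then detect luciferase activity.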
Shiga toxin inh = Shiga toxin inhibition; Vero cells, Shiga toxin protein synthesis inhibition reporter; inhibition, % at 38.7 µM; 9.2% of 290,000 active; AID 2315; in the data active = inhibition mostly above about 28%, no sharp cut-off; inactive = mostly below about 43%
CHX counter = counter-screen hit for Shiga toxin inhibitors, cycloheximide; cell reporter, cycloheximide protein synthesis inhibition counterscreen; max response, %; 12% of 300,000 active; in the data active = max response mostly above about 13%, no sharp cut-off; inactive = mostly below about 14%; note: read at 38.3 µM for the half of the compounds with a filed dose
LASV entry inh = blocks Lassa virus binding to or entry into cells; Lassa virus pseudotype entry inhibition, cell reporter; 1.2% of 300,000 active; Potency, µM (series often up to 37.9 µM), most hits filed as inhibitors; calls by dose curve; tested in HEK293 cells; note: nearly all actives have a fitted effect of over 50% in size
MARV entry inh = blocks Marburg virus binding to or entry into cells; 1.8% of 300,000 active; Potency, µM (doses to about 37.8 µM), actives largely listed as inhibitors; Marburg virus pseudotyped entry inhibition, cell reporter; AID 540276; calls by dose curve; tested in HEK293 cells
FMDV inh = foot and mouth disease virus antiviral activity. FMDV antiviral cell-based qHTS. Potency, µM (highest dose often 57.9 µM), usual class: inhibitors. 1.2% of 410,000 active; calls by dose curve; tested in HEK293T cells; note: read-out not given here; nearly all actives have a fitted effect of over 45% in size
Of the large screens only hits and unclear results are named; the others gave an inactive call; ! = a repeat was not active.

COc1ccccc1NC(=S)NC1CCCCC1	HCV inh inconclusive, LASV entry inh inconclusive, MARV entry inh inconclusive
O=C1CSC(c2cn(-c3ccccc3)nc2-c2ccccc2)N1Cc1ccco1 (stereo not given)	HCV inh inconclusive, CHX counter 19.3, LASV entry inh inconclusive, MARV entry inh inconclusive, FMDV inh inconclusive
CN(Cc1ccc(F)cc1)C(=O)c1cc(COc2ccc(F)cc2F)on1	none
Cc1ccc(OCCn2cnc3ccccc3c2=O)c([N+](=O)[O-])c1	Shiga toxin inh 51.9, CHX counter 49.6, LASV entry inh inconclusive
CCCCN1/C(=C/c2cccc[n+]2C)Sc2cc(NC(C)=O)ccc21	none (no result: LASV entry inh, MARV entry inh)
COc1cccc(-c2ccc(NC(=O)C3CCCN(CCCn4cccn4)C3)cc2)c1 (stereo not given)	HCV inh inconclusive, LASV entry inh inconclusive, MARV entry inh inconclusive, FMDV inh 35.5µM
CC1=NN(C(=O)c2csc(C)c2)C(O)(C(F)(F)F)C1 (stereo not given)	none
COc1cc(/C=N/N2CCOCC2)ccc1OC(=O)c1ccco1	none
O=C(NC(=S)NC1CCCCCC1)c1cncc(Br)c1	Shiga toxin inh 85, CHX counter 40, LASV entry inh inconclusive, MARV entry inh inconclusive
COCCNC(=O)C(=O)Nc1cccc(Br)c1	CHX counter 23 (no result: FMDV inh)
NC(=O)C1CCN(C(=O)C2CCC(=O)N(Cc3ccc(Cl)cc3)C2)CC1 (stereo not given)	none (no result: Shiga toxin inh, CHX counter)
COc1cc(C(=O)OCC(=O)Nc2ccc(C(C)=O)cc2)ccc1OCC(=O)N1CCOCC1	MARV entry inh inconclusive
COc1ccccc1C(C(=O)NC1CCCC1)N(C(=O)c1csnn1)C1CC1 (stereo not given)	none
CC(=O)c1ccc(NC(=O)C2(c3ccccc3)CC2(Cl)Cl)cc1 (stereo not given)	Shiga toxin inh 88, CHX counter 40, MARV entry inh inconclusive
CC(=O)Nc1ccc(Oc2cc(N)cc([N+](=O)[O-])c2)cc1	none (no result: LASV entry inh, MARV entry inh)
COC(=O)c1cc(Br)ccc1N(Cc1cc(OC)cc(OC)c1)S(C)(=O)=O	none (no result: Shiga toxin inh, CHX counter, LASV entry inh, MARV entry inh)
COc1ccc(S(=O)(=O)N2CCC(C(=O)N3CCCCC3)CC2)cc1	none
CNS(=O)(=O)c1cccc(C(=O)OCC(=O)c2c(N)n(C)c(=O)n(C)c2=O)c1	HCV inh inconclusive
O=C(CSc1nnc(-c2cccnc2)n1-c1ccccc1)NCc1ccc2c(c1)OCO2	none
COCCNC(=S)NNC(=O)c1ccco1	LASV entry inh inconclusive
CCOC(=O)c1c(NC(=O)CN2CCCc3ccccc32)sc(C)c1C	HCV inh 3.2µM, CHX counter 34, MARV entry inh inconclusive
CC(C)(C)C1CCC(=NNc2nc3ccccc3[nH]2)CC1 (stereo not given)	Shiga toxin inh 68, CHX counter 37, MARV entry inh inconclusive
CCOC(=O)C1(Cc2ccc(OC)cc2)CCN(C(=O)c2cncs2)CC1	CHX counter 15.7
O=C(CCC(=O)N1CCN(c2ccccc2F)CC1)c1ccc(Cl)s1	none (no result: Shiga toxin inh, CHX counter, LASV entry inh, MARV entry inh)
CCc1c(C)sc(NC(=O)c2cc(C3CC3)on2)c1C#N	none (no result: LASV entry inh, MARV entry inh)
Cc1cc(C)nc(NS(=O)(=O)c2ccc(NC(=O)c3cc4c(=O)n5cccc(C)c5nc4n3C)cc2)n1	none
O=C(O)CCCn1cc(NC(=O)COc2ccccc2F)cn1	LASV entry inh inconclusive, FMDV inh 10µM!
COc1cccc(C(=O)NC(=O)Nc2cc(C)on2)c1	Shiga toxin inh 71.0, CHX counter 55.7 (no result: LASV entry inh)
COc1cc(OC)c(OC)cc1CNC(=O)c1cc(=O)[nH]c2ccccc12	none
CCOC(=O)c1sc(NC(=O)c2cccs2)nc1C	Shiga toxin inh 70.0, CHX counter 17.3 (no result: LASV entry inh)
COc1ccccc1N1CCN(/N=C/c2cc(OC)c(O)c(OC)c2)CC1	MARV entry inh inconclusive
Cc1c(C(N)=O)sc(N)c1C(=O)OC(C)C	none
O=C(Cn1nnc(-c2ccccc2Cl)n1)Nc1cccc(S(=O)(=O)N2CCCC2)c1	HCV inh inconclusive, LASV entry inh inconclusive, MARV entry inh inconclusive (no result: Shiga toxin inh, CHX counter)
CCN(CC)c1cc(C)c2cc(NC(=O)c3ccccc3Cl)ccc2n1	MARV entry inh inconclusive (no result: HCV inh, Shiga toxin inh, CHX counter)
CC(C)(C)c1ccc(C(=O)c2c[nH]c(C(=O)NCCCn3ccnc3)c2)cc1	none
Cc1ccc(C(=O)Nc2cccc(C(=O)O)c2)cc1S(=O)(=O)N1CCOCC1	CHX counter 23.6, LASV entry inh inconclusive, MARV entry inh inconclusive (no result: FMDV inh)
COc1ccc(-n2cc(CN(C)CCO)c(-c3cccc(F)c3)n2)cc1	Shiga toxin inh 107, CHX counter 54 (no result: LASV entry inh, MARV entry inh)
Cc1noc(C)c1-c1ccc(C(=O)N2CCN(C)CC2)c2occc12	none (no result: HCV inh, Shiga toxin inh, CHX counter, LASV entry inh, MARV entry inh)
c1ccc2c(c1)CCC[C@H]2Nc1nc2ccccc2[nH]1	LASV entry inh inconclusive (no result: HCV inh, Shiga toxin inh, CHX counter, FMDV inh)
CCOc1ccc(NC(=O)CC2C(=O)N(c3ccc(OC)cc3)C(=O)N2CCc2cccs2)cc1 (stereo not given)	LASV entry inh 7.3µM, MARV entry inh inconclusive
CC(=O)Nc1ccc(-c2ccnc(-c3ccc(NC(C)=O)cc3)n2)cc1	HCV inh inconclusive, MARV entry inh inconclusive
CCOc1ccc(N(Cc2cc3cc(C)ccc3[nH]c2=O)C(=O)COC)cc1	none (no result: Shiga toxin inh, LASV entry inh, MARV entry inh)
C=C1C(=O)O[C@@H]2C[C@@H](C)[C@@H]3C=CC(=O)[C@@]3(C)[C@@H](O)[C@H]12	HCV inh 1.4µM, FMDV inh 8.9µM! (no result: LASV entry inh, MARV entry inh)
COc1ccc(C2SCC(=O)N2CCc2ccc(OC)c(OC)c2)cc1 (stereo not given)	HCV inh 11µM, FMDV inh inconclusive (no result: LASV entry inh, MARV entry inh)
O=C(COc1ccccc1)Nc1nc(-c2cccnc2)cs1	none (no result: Shiga toxin inh, CHX counter, LASV entry inh, MARV entry inh)
CCOC(=O)c1sc(NC(=O)c2cccc(S(=O)(=O)N3c4ccccc4CC3C)c2)cc1C (stereo not given)	HCV inh 3.98µM, LASV entry inh inconclusive, MARV entry inh inconclusive
CSc1n[nH]c(NC(=O)c2c(-c3c(Cl)cccc3Cl)noc2C)n1	MARV entry inh inconclusive
Cc1ccc(NC(=O)N/C=C/c2ccc(Cl)cc2)cc1	MARV entry inh inconclusive
CCOC(=O)CN(C)C(=O)CCc1nnc(-c2ccsc2)o1	MARV entry inh inconclusive
COCCN(CC(=O)NCc1ccc(F)cc1)C(=O)CCC(=O)Nc1ccccn1	none
Clc1ccc(-n2nnc(-c3cccnc3Cl)n2)cc1Cl	Shiga toxin inh 54, CHX counter 35 (no result: LASV entry inh, MARV entry inh)
COc1ccc(NC(=O)c2ccc3c(c2)OCO3)cc1	CHX counter 33 (no result: LASV entry inh, MARV entry inh)
Cc1ccccc1C(=O)Nc1nc2c(s1)CC(C(C)(C)C)CC2 (stereo not given)	LASV entry inh inconclusive (no result: HCV inh, Shiga toxin inh, CHX counter)
Cc1cccc(CCNC(=O)C2CCC(=O)N(Cc3ccc(Cl)cc3)C2)n1 (stereo not given)	LASV entry inh inconclusive
O=C(O)c1cccc(NC(=S)NC(=O)c2ccc3ccccc3c2)c1	Shiga toxin inh 71, CHX counter 42, LASV entry inh 0.79µM, MARV entry inh inconclusive, FMDV inh 14µM
